Data as given in the supplement of paper PMC3334620.
In all, about 33,000 sequences were measured (“E-score (-0.5 to 0.5)”: median about -0.016, highest 2% from about 0.3 on). For the sample, the highest values were picked, then their nearest neighbours and some sequences at random.

Target: T1, Yer184c (UniProt P39961)
T1 sequence: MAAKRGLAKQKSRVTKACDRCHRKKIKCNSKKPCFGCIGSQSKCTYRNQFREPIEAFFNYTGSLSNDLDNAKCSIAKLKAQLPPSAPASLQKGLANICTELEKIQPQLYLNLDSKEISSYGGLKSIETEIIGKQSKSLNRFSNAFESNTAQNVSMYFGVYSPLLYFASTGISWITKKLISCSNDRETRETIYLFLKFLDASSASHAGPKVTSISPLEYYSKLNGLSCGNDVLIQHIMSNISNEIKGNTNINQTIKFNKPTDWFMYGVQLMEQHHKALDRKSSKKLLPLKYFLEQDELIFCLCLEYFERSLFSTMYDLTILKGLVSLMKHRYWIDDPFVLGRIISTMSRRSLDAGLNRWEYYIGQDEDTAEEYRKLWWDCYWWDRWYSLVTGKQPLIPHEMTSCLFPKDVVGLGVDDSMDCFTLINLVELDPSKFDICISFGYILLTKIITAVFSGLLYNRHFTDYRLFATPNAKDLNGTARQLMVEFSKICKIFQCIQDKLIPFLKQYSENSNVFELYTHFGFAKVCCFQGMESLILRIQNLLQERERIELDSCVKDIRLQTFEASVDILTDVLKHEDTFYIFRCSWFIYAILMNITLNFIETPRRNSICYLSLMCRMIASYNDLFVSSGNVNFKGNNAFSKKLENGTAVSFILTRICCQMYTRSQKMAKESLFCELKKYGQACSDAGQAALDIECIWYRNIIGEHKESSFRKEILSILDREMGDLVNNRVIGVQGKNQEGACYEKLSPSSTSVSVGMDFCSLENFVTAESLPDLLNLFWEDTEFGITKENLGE
Test: PBM E-score (8-mer binding enrichment) (E-score (-0.5 to 0.5)); higher = stronger / more preferred TF binding
Conditions: protein concentration: 100 nM; construct: GST-full length
Experimental: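 Universal 'all 10-mer' protein binding microarrays (Agilent AMADID 015681) probed with GST-tagged S. cerevisiae TFs (full-length or DBD) made by in vitro transcription/translation (PURExpress), about 100-200 nM. Bound TF was detected with fluorescent anti-GST. Each ungapped 8-mer (which stands for itself and its reverse complement) is scored by the PBM enrichment score (E-score), a modified Wilcoxon-Mann-Whitney statistic from -0.5 to +0.5, computed with the Universal PBM Analysis Suite. Scale: above 0.35 generally sequence-specific binding.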

Sequence	PBM E-score
ACCCGGGA	0.367
GCGCCCTA	-0.135
ATATCTTG	0.0464
ACGGTTGA	-0.0221
CCGGAAGC	0.329
AGGACAAA	0.136
ATCGGCAG	0.247
CGATTTCC	0.214
ATCGTGGC	-0.101
ATCCACTC	-0.00405
CATCCGGA	0.375
CACTCCGC	-0.0284
GAAGTAAC	0.0995
CTCCGGCC	0.125
AAGCCGTC	0.187
GCGGACCA	0.243
ATCGCAGA	-0.132
CTCGACCC	-0.118
ATAGAGAA	0.103
ATCCGGCC	0.358
CGGGCTAA	0.0904
AACCATCA	0.0573
TCGGATAA	0.379
AGTTCGAG	-0.00888
CAGCTTCG	-0.0525

Sequence	PBM E-score
ACAACGTC	-0.0597
GGCCCGGA	0.301
ACTCGGCA	0.299
AATTCCAA	0.116
AGGAACAC	0.161
GCGGCCGA	0.242
GAGTATGC	-0.00892
CATCTCCG	0.37
GGCCGACA	0.0888
ACCGAAGC	0.1
ACACGGAA	0.295
GATCTTTA	0.106
AAGCTATC	0.191
GCCGGATA	0.354
AAGACCAA	0.052
CCCAAGTC	-0.223
ATTGCGGC	0.0068
CGAACTAC	0.0997
ACTCGCCG	0.131
AGTACTGC	-0.177
CGCGCACA	0.112
ATTTTCCC	0.00872
ATTTTCCA	0.178
TGACGGAA	0.17
CAACTTTC	0.0846

Sequence	PBM E-score
TGCGGCAA	0.0333
CAGCCATG	-0.329
AGAGCCGC	0.0235
ACATACTC	0.0395
TGTTTAAA	0.0737
CTACTGGA	-0.271
ACCCGGAT	0.185
CCGCGGGC	0.25
CAATCTGC	-0.14
CGCATTAG	-0.101
CAATTAAG	0.21
GAAGGGAA	-0.203
AACATCGA	0.0284
CCGGACAA	0.29
ACGCGGCG	0.113
GCCGAACA	0.329
CACCGAGA	-0.212
AACCGAAG	0.259
GGAGTGCC	0.0423
AACCGGGG	-0.0803
AATCGGGA	0.0709
CGGAGCGA	0.332
GTCGGAGA	0.158
ACCCGCGT	-0.0424
TATCTAAA	0.0877

Sequence	PBM E-score
AGGCGATC	-0.168
AGGATAGA	0.0167
AGTCGGAC	0.0344
GCCTTAAC	-0.171
ATCGCGGA	-0.00991
GGGATAAA	0.195
ACTAGGAA	-0.177
AGAGGTGA	-0.148
GCGCGGAA	0.138
TCCGAAGA	0.376
GATCTGTA	-0.0435
ATAGCCGC	0.0602
CTCCGAAC	0.323
ATCCGTTC	0.29
GCCGGCAA	0.424
GCATCGGA	0.307
ACAGAACT	0.116
CAGCCTTA	-0.0157
AAGGACAA	0.0335
ATCGGCGC	0.275
CCGGGGAA	0.267
GAGTCAGC	-0.101
CCGGCTGA	0.327
CCGAGCGC	0.361
TTATTAAA	0.233

Sequence	PBM E-score
ATGCGGAA	0.271
AGTATATA	0.334
ATTCCGCC	0.16
GTCGCCGA	0.219
CGGATAAG	0.217
GTTCGGTA	0.29
ACCTCCGT	0.107
CAGGCCGG	0.108
GCCGGACC	0.214
AGTTCCAC	-0.00257
TCTATGCA	0.0433
ACCCGAGG	-0.00171
AAATCGGG	0.0884
ACATCCGT	0.167
AAAGGGAG	-0.313
AGTACTAG	0.0969
AAGCGCCG	0.373
ATGCACCC	-0.147
AATATTCG	0.0897
GAATGCTC	-0.157
ATTCGGCG	0.282
GGAGTTGA	0.0129
AGTATAAC	-0.0238
CTCCGGGC	0.0789
AGTCGGCC	0.135

Sequence	PBM E-score
CCTGGGCA	-0.276
CTCGCGAC	-0.064
ACTTTTTG	0.154
AGCCGAAT	0.392
AGCCGGAC	0.339
CTGCCGGA	0.349
AGCGTTGG	-0.251
CGCCCCTC	-0.199
GGTACTAA	-0.00623
CTAGTAAC	-0.0898
CGATCTGC	0.0352
ATGTTCCA	0.016
CCTGCTGC	-0.143
CAGCTACC	-0.113
AATATATT	0.38
TCAGGAAA	0.112
GCGGATGA	0.125
GATGCCGA	0.319
ACCGAAAA	0.349
CCCGCCGA	0.193
CCTAAGTA	0.106
ATAAATTA	0.316
GTGCAGAA	0.0359
CGGGAAAC	0.286
CTGCGCAA	-0.0246

Sequence	PBM E-score
TACCGGAA	0.409
GAGGTGCC	0.0277
ATTCCGTC	0.149
CATCTGCA	-0.0527
AGGCCGGA	0.247
ATTCGCCG	0.334
AAGCCGAG	0.286
CGAACCGC	0.189
ATCCGATG	0.327
GAATTATA	0.193
ATCGGCCC	0.113
CCGGGTTA	0.25
GTATCCGA	0.304
AACCGACG	0.189
GACTTTCA	-0.0149
ACCGAGGC	-0.0788
TGTTTTAA	0.327
CAATGCAG	-0.0658
GTTAGAAA	0.184
CATTCGGG	0.141
CGCTTTTC	-0.0353
AGGCATAT	0.0107
GGGATAGA	-0.186
CTCCGGTA	0.218
ATCCGGCA	0.296

Sequence	PBM E-score
AGAGACCG	-0.00169
TCCCGAAA	0.196
AACTCCGG	0.424
CCCCAGGG	-0.297
AAAGCTTT	0.237
ATATCCTA	-0.0362
AGTGCCGC	0.123
ATTAACCG	0.335
ACCGGCCA	0.173
ATGGTACG	0.0122
CCGGCGCA	0.277
ATTCGATC	0.111
ACAGTTAT	-0.0291
GCCGGCGC	0.406
CCGGCAAA	0.374
GGACCGAC	0.12
AAGAAATG	0.227
CGCGTAGC	-0.0173
CGAAACCG	0.253
ACTCGGCC	0.121
CGCTAATC	-0.0149
CTATATAA	0.0877
CCCGGCGA	0.236
ATAAAAAC	0.305
TACAGTCA	-0.0508

Sequence	PBM E-score
ACGGCTCG	0.21
CCGGTCCA	0.0407
AGCCGGTC	0.144
CAACGGAA	0.36
AACGTAAT	-0.0198
GCCGTAAA	0.339
ATGGCGTA	-0.111
ACCGGAAT	0.233
CGATCCGC	0.113
ATCCGAAT	0.419
TATTCCGA	0.389
CTGCCGGC	0.369
TGTCCAAA	0.143
CCCGGAAA	0.396
CCTAAAGG	-0.122
TCTAACCA	0.0158
AGCCCAAG	-0.228
ATTCCGAA	0.388
TACGGATA	0.195
